Source: PubChem BioAssay (NCI)
The panel holds about 79,000 compounds, 15% with a hit somewhere; the sample as a whole holds those more often. Unmarked numbers belong to inactive results. Activity calls are given as the source filed them. No stated cut-off is given here; in the data, active means growth inhibition above about 70%; inactive means the rest.

Assays:
[1] = NCI Yeast Anticancer Drug Screen. Data for the rad50 strain (AID 155);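 further: 0% = growth of vehicle-only cultures of the same strain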; conditions: S. cerevisiae rad50 strain growth inhibition, hits give high values
Summary of the method: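 Relative growth inhibition (compound vs vehicle) was measured in yeast with a defined repair-gene alteration.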

[2] = NCI Yeast Anticancer Drug Screen. Data for the mec2-1 strain (AID 157); conditions: S. cerevisiae mec2-1 strain, hits give high values
Summary of the method: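 mec2-1 yeast strain, carrying an alteration in DNA damage repair or cell cycle control, was exposed to compounds; growth inhibition was measured relative to vehicle-treated controls.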

[3] = NCI Yeast Anticancer Drug Screen. Data for the sgs1 mgt1 strain (AID 161);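 further: 0% = growth of cultures given vehicle only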; conditions: S. cerevisiae sgs1 mgt1 strain, hits give high values
Summary of the method: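 Compounds are added to genetically altered yeast, and growth is compared with cultures given vehicle alone to give percent inhibition.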

[4] = NCI Yeast Anticancer Drug Screen. Data for the cln2 rad14 strain (AID 165);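 further: 0% = growth equal to vehicle treated cultures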; conditions: S. cerevisiae cln2 rad14 strain, hits give high values
Summary of the method: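 Yeast carrying cln2 and rad14 alterations (cell cycle control and DNA damage repair) were exposed to compounds. Growth inhibition was measured against vehicle-treated controls.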

[5] = NCI Yeast Anticancer Drug Screen. Data for the bub3 strain (AID 167); conditions: S. cerevisiae bub3 mutant strain, hits give high values
Summary of the method: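 Screening used yeast with an engineered genetic alteration affecting cell cycle control. Compound-exposed cultures were compared with vehicle cultures, and reduced growth was taken as inhibition.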

[6] = NCI Yeast Anticancer Drug Screen. Data for the mlh1 rad18 strain (AID 175); conditions: S. cerevisiae mlh1 rad18 strain growth inhibition, hits give high values
Summary of the method: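 Growth inhibition of the yeast strain was measured after compound exposure and expressed relative to vehicle-treated controls. The strain carries defined defects in DNA damage repair.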

[7] = at 5.0 µM (retest, dose inferred, filed as 0.5)
[8] = at 50.0 µM (retest, dose inferred, filed as 5.0)

Compound | growth inhibition [1, 7] | growth inhibition [1, 8] | growth inhibition ([1]; at 50.0 µM) | growth inhibition [2, 7] | growth inhibition [2, 8] | growth inhibition ([2]; at 50.0 µM) | growth inhibition [3, 7] | growth inhibition [3, 8] | growth inhibition ([3]; at 50.0 µM) | growth inhibition [4, 7] | growth inhibition [4, 8] | growth inhibition ([4]; at 50.0 µM) | growth inhibition [5, 7] | growth inhibition [5, 8] | growth inhibition ([5]; at 50.0 µM) | growth inhibition [6, 7] | growth inhibition [6, 8] | growth inhibition ([6]; at 50.0 µM)
COc1cccc(/C=C/C(C)=O)c1OC | 2% | 35% | 76% (active) | 4% | 8% | 13.9% | -1% | 3% | 24.5% | -4% | 4% | 21.9% | -2% | -1% | 5.2% | -4% | 7% | 37.5%
O=C(O)c1c(Cl)c(Cl)c(Cl)c(Cl)c1-c1c2ccc(=O)cc-2oc2cc(O)ccc12 | 54% | 97% (active) | 86.7% (active) | 45% | 99% (active) | 92% (active) | 61% | 99% (active) | 90.5% (active) | 57% | 98% (active) | 91.2% (active) | 57% | 99% (active) | 90.1% (active) | 67% | 98% (active) | 86.2% (active)
CN(C)C1=NC(N(C)C)=C2C=CC=C12 | -3% | 49% | 66.2% | -2% | 51% | 43.8% | -4% | 34% | 33.4% | -3% | 40% | 72.5% (active) | 2% | 73% (active) | 82.2% (active) | -6% | 71% (active) | 86.8% (active)
CCOC(=O)/C=C(\C)c1ccc([N+](=O)[O-])cc1 | -158% | -127% | 36.1% | -49% | -51% | -17.3% | -65% | -57% | -17.9% | -63% | -69% | -94.7% | -63% | -54% | 17.1% | -153% | -114% | 3.95%
CCOC(=O)c1c(N2CCCC2)nsc1Nc1ccc(F)cc1 | -3% | 90% (active) | 91.8% (active) | -1% | 93% (active) | 87.2% (active) | 13% | 90% (active) | 92% (active) | 2% | 75% (active) | 45% | 1% | 92% (active) | 94.8% (active) | -2% | 88% (active) | 93.5% (active)
CCCCN1CSC(=S)N(Cc2ccccc2)C1 | 2% | 38% | 32.8% | 3% | 3% | -21.7% | 13% | 30% | 10.3% | 30% | 25% | -41.1% | 5% | 38% | 23.8% | -10% | 38% | 31.4%
CCOC(=O)C(C(=O)O)(C(c1ccccc1)c1ccccc1)C(c1ccccc1)c1ccccc1 | 97% (active) | 98% (active) | 98.5% (active) | 100% (active) | 100% (active) | 99.5% (active) | 98% (active) | 99% (active) | 98.4% (active) | 98% (active) | 99% (active) | 98.9% (active) | 98% (active) | 98% (active) | 98.3% (active) | 99% (active) | 99% (active) | 99% (active)
CCOc1cc2c(cc1Cc1c(OC)cc(OC)cc1OC)OCO2 | 5% | 27% | 46% | 3% | 31% | 16.5% | 8% | 57% | 88% (active) | 4% | 30% | 46.8% | 4% | 63% | 77.8% (active) | 7% | 73% (active) | 83.3% (active)
OCCN1COc2cc3c(cc2C1)OCN(CCO)C3 | 1% | 11% | 17.4% | -4% | 1% | -4.9% | -1% | 14% | 13.2% | 3% | -5% | 42.9% | 1% | -3% | -6.35% | -5% | 10% | 16.2%
Cn1c(=S)c2[nH]c(SCCN3CCOCC3)nc2n(C)c1=O | 18% | 81% (active) | 98.5% (active) | 20% | 70% (active) | 99.5% (active) | 31% | 72% (active) | 99.4% (active) | 3% | 59% | 61% | 30% | 83% (active) | 99% (active) | 15% | 90% (active) | 98.7% (active)
CCCCCCCCN=C(N)c1ccc(C(=O)OCC2CCCCC2)cc1 | 98% (active) | 99% (active) | 99.6% (active) | 99% (active) | 100% (active) | 99.7% (active) | 99% (active) | 99% (active) | 99.7% (active) | 98% (active) | 99% (active) | 99.5% (active) | 98% (active) | 100% (active) | 99.6% (active) | 100% (active) | 100% (active) | 99.7% (active)
CC1=C(C(=O)Nc2cc(C)ccc2C)C(c2cccc([N+](=O)[O-])c2)C(C(=O)Nc2cc(C)ccc2C)=C(C)N1 | 8% | 49% | -12.3% | 19% | 72% (active) | 34.5% | 19% | 34% | 26.7% | 5% | 61% | 19.2% | 17% | 74% (active) | 29.6% | 17% | 65% | 31.6%
Oc1cc2ccccc2c2c1ccc1ccccc12 | -142% | 90% (active) | 84.5% (active) | -35% | 97% (active) | 77.8% (active) | -52% | 95% (active) | 86.7% (active) | -55% | 95% (active) | 67.8% | -55% | 94% (active) | 84% (active) | -94% | 92% (active) | 77.3% (active)
CCc1nc(N)nc(N)c1-c1ccc(N(C)Cc2ccccc2)c([N+](=O)[O-])c1 | 10% | -13% | 8.55% | 7% | 0% | 22.1% | 37% | 37% | 3.1% | 31% | 40% | 4.05% | 52% | 34% | 10.1% | 8% | -6% | 14.5%
C=C1CC/C=C(/C(=O)O)CC[C@H]2[C@@H]1CC2(C)C | -5% | 58% | 63.6% | 4% | 71% (active) | 60.1% | 3% | 68% | 57.4% | -6% | 50% | 53.6% | 0% | 78% (active) | 69.5% | -1% | 74% (active) | 53.2%
O=P(C(=S)Nc1ccccc1Cl)(c1ccccc1)c1ccccc1 | 15% | 96% (active) | 88.5% (active) | 16% | 98% (active) | 90.5% (active) | -1% | 96% (active) | 92.8% (active) | -6% | 97% (active) | 87.5% (active) | -26% | 97% (active) | 89.2% (active) | -26% | 96% (active) | 89.2% (active)
Clc1ccc(C(CCOc2ccccc2Br)Cn2ccnc2)c(Cl)c1 (configuration not stated) | 89% (active) | 98% (active) | 99.7% (active) | 75% (active) | 99% (active) | 99.7% (active) | 82% (active) | 99% (active) | 99.7% (active) | 68% | 99% (active) | 97% (active) | 89% (active) | 99% (active) | 99.7% (active) | 79% (active) | 99% (active) | 95.3% (active)
C=C(Br)CN(CC(=C)Br)C(C)=O | 17% | 21% | -11.7% | 17% | 14% | -11.1% | 25% | 16% | -2.5% | 15% | 24% | -45.4% | 14% | 10% | -1.4% | 22% | 21% | -53.9%
O=C1C(Br)=C(Sc2ccc([N+](=O)[O-])cc2)C(=O)c2ccccc21 | 56% | 90% (active) | 93.5% (active) | 64% | 94% (active) | 96.7% (active) | 51% | 96% (active) | 96.6% (active) | 11% | 91% (active) | 84.2% (active) | 65% | 96% (active) | 96.6% (active) | 33% | 92% (active) | 97% (active)
